Compound activity deposited in PubChem BioAssay by National Center for Advancing Translational Sciences (NCATS).
A selection: hits, their analogues and other compounds. The true share with any hit is near 20%.
Pf growth 96h: P. falciparum growth inhibition at 96 hour, primary screen for plastid delayed-death inhibitors; P. falciparum luciferase reporter growth, 96 h; Potency, µM (doses to about 28.7 µM), for inactives: at the top dose activity change, negative = inhibition, most hits filed as inhibitors; 320,000 tested, 6.9% active; note: potency is the fitted concentration of half-maximal effect; % is set by controls: 0 for no effect and ±100 for the full control effect
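Erythrocytes infected with luciferase-expressing P. falciparum were dispensed at 2% hematocrit and 0.05% parasitemia (final), then incubated with compounds 96 hours at 37 C in 5% CO2. Luminescence after detection reagent addition reported growth.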
Shiga inhibitor: inhibitors of Shiga toxin in Vero cells; inhibition, % at 38.7 µM; 290,000 tested, 9.2% active; Vero cells, Shiga toxin protein synthesis inhibition reporter; in the data active = inhibition mostly above about 28%, no sharp cut-off; inactive = mostly below about 43%; note: 0% is about no effect
Pf growth 48h: P. falciparum growth inhibition at 48 hours (one generation) | Potency, µM (highest dose often 28.7 µM), inactives show top-dose activity change, negative = inhibition, usual class: inhibitors | 310,000 tested, 5.9% active | P. falciparum luciferase growth in erythrocytes, 48 h; note: potency is the fitted concentration of half-maximal effect; % is set by controls: 0 for no effect and ±100 for the full control effect
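Luminescence readout; reporter = integrated firefly luciferase in P. falciparum. RBC culture at 2% hematocrit, 0.1% parasitemia final, 37 C/5% CO2; decreased signal taken as growth inhibition.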
Cycloheximide cs: counter-screen hit for Shiga toxin inhibitors, cycloheximide; cell reporter, cycloheximide protein synthesis inhibition counterscreen; max response, %; 300,000 tested, 12% active; AID 2314; in the data active = max response mostly above about 13%, no sharp cut-off; inactive = mostly below about 14%; note: read at 38.3 µM for the half of the compounds with a filed dose; 0% is about no effect
HCMV antiviral: human cytomegalovirus inhibition; HFF cells, HCMV-luciferase reporter, 72 h; stronger effect = lower value; activity change, negative = inhibition, % at 57.5 µM; 410,000 tested, 4.5% active; AID 1259415; in the data active = activity change below about -60%; inconclusive = no clear call, values can overlap the other calls; inactive = above about -39%; note: % is set by controls: 0 for no effect and ±100 for the full control effect
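Cell-based, HFFs, 1000 cells/well, 16 h 37C; cpds in DMSO + HCMV-luc, MOI 1 PFU/cell; 72 h 37C; OneGlo luminescence after 5 min RT; norm. to buffer vs Salinomycin 10uM.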
* hit, by the source's call; i = inactive; ? = inconclusive; nt = no result given; + = active, no number. Unless noted, calls come from the whole dose curve; as a rule, active = well fitted inhibition curve with a large enough effect; inconclusive = small, poorly fitted or top-dose-only effect, or another doubt; inactive = no such curve, though single readings can be large or run the other way.

SMILES	Pf growth 96h	Shiga inhibitor	Pf growth 48h	Cycloheximide cs	HCMV antiviral
CCC(C)(C)NC(=O)C(c1ccc(C)cc1)N(CCN1CCOCC1)C(=O)CNC(=O)c1cccs1 (stereo unspecified)	141%	11	-5%	11	?
COc1ccc(-c2cc(=O)oc3cc(OCC(=O)Nc4ccccn4)ccc23)cc1	53%	26*	37%	26*	-21
CSc1ccc(/C=C/c2nc3ccccc3n2S(=O)(=O)c2cccc(Cl)c2)cc1	nt	nt	nt	nt	-65*
Cc1cc(Cl)ccc1NC(=S)Nc1ccccn1	32%	23*	108%	33*	16
COc1ccc(NC(=O)c2ccc(NC(=O)c3nc4nccc(C)n4n3)cc2)cc1	nt	nt	nt	nt	2
CCC[C@H]1[C@@H](NS(=O)(=O)c2ccc(C#N)cc2)CC[C@@]23CCCN2C(=O)CCC[C@@H]13	nt	nt	nt	nt	-2
COc1cccc(-c2nnc3n2N=C(c2c(OC)cccc2OC)CS3)c1OC	nt	-4	nt	-5	nt
CCOc1ccc(CCNC(=O)c2cccc(S(=O)(=O)N3CCN(C(C)=O)CC3)c2)cc1OCC	-16%	nt	?	nt	-18
Cn1c(=NC(=O)CS(=O)(=O)c2ccccc2)sc2cc([N+](=O)[O-])ccc21	?	nt	12µM*	nt	-87*
CN1C(=O)C(O)(CC(=O)c2cccnc2)c2ccccc21 (stereo unspecified)	?	-3	-8%	-4	-30
COCc1c(C(=O)NCC2COc3ccccc3O2)oc2ccccc12 (stereo unspecified)	?	nt	12µM*	nt	0
CN(C)S(=O)(=O)c1ccc(N2CCCC2)c(C(=O)N2CCN(S(=O)(=O)c3cccc(F)c3)CC2)c1	-28%	nt	10µM*	nt	-9
Cc1ccc(-c2nnc(Nc3ccccc3)c3ccccc23)cc1S(=O)(=O)NCC1CCCO1 (stereo unspecified)	?	-5	4.1µM*	-2	?
CCn1ccnc1CN(C)C(=O)C1CCC(=O)N(CCc2cccc(F)c2)C1 (stereo unspecified)	41%	-28	17%	-2	-17
Cc1ccc(-c2nnc3n2N=C(c2ccccc2)CS3)cc1	39%	-4	-8%	-5	1
Cc1nc2cc(OCc3cc(C(=O)NC(C)c4cnn(C)c4)no3)ccc2s1 (stereo unspecified)	?	-8	?	0	38
c1ccc(Oc2ncnc3oc(-c4ccccc4)cc23)cc1	-18%	2	38%	-1	24
Cn1c(SCC(=O)NC(C)(C)C)nnc1-c1cnccn1	?	-19	21%	2	21
Cc1cc(C(=O)N/N=C/c2ccc3c(c2)OCO3)c(C)o1	43%	55*	81%	42*	1
c1ccc(-[n+]2nc(Nc3cccc4ccccc34)sc2-c2c3ccccc3cc3ccccc23)cc1	0.83µM*	nt	1µM*	nt	nt
NC1=NC2=C(CCCC2)C2(CCCCC2)S1	213%	-9	13µM*	-6	-23
COc1ccc(NC(=O)c2ccc3oc(=O)c(S(=O)(=O)c4ccc(C)cc4)cc3c2)cc1OC	nt	nt	nt	nt	17
COc1ccc(/C=N/NC(=O)c2ccoc2C)cc1O	-20%	57*	65%	58*	11
O=C(COC(=O)CNS(=O)(=O)c1ccc(Br)cc1Cl)Nc1ccc(N2CCOCC2)cc1	18%	nt	9%	nt	-2
COc1ccc(CCn2c(=N)c(S(=O)(=O)c3ccc(Cl)cc3)cc3c(=O)n4ccccc4nc32)cc1	2.6µM*	-1	4.7µM*	3	?
SMILES	Pf growth 96h	Shiga inhibitor	Pf growth 48h	Cycloheximide cs	HCMV antiviral
CC(=O)Nc1ccc(S(=O)(=O)Nc2ccn(Cc3ccccc3Cl)n2)cc1	?	-5	-6%	-1	-10
CCCCn1c(N)c(N(CC)C(=O)COc2ccc(C#N)cc2)c(=O)[nH]c1=O	nt	nt	nt	nt	40
Cc1ccc(NC(=O)CN2C(=O)C(C)(C)c3ccccc32)cc1	nt	nt	nt	nt	3
O=C(NCc1ccco1)c1ccc(C(=O)NCc2ccco2)s1	nt	-45	-8%	-12	0
CCNC(=O)NCCNC(=O)c1cc(OCC(F)(F)F)ccc1OCC(F)(F)F	207%	10	2.9µM*	3	-25
COc1ccc(N2CC(C(=O)Nc3nnc(SCC(=O)NC4CCCC4)s3)CC2=O)cc1 (stereo unspecified)	6.6µM*	8	-12%	8	-6
O=C1CC(c2ccsc2)Sc2ccccc2N1 (stereo unspecified)	37%	-10	0%	1	36
Cc1cc(N2C(=O)C(O)=C(C(=O)c3cccs3)C2c2cccc(Br)c2)no1 (stereo unspecified)	?	-8	-3%	-1	-7
COc1ccc(N(CC(=O)N2CC=C(c3ccccc3)CC2)S(=O)(=O)c2c(C)noc2C)cc1	3.7µM*	-5	nt	-5	-9
COCc1cc(=O)[nH]c(Nc2nc(C)c3cc(OC)ccc3n2)n1	87%	-3	nt	6	nt
CCOc1ccc(CCNC(=O)CCC(=O)N2CCSc3ccccc32)cc1OCC	-14%	-8	?	-2	16
COc1ccc(-n2nc3c(c2NC(=O)C(C)Oc2ccccc2)CS(=O)(=O)C3)cc1 (stereo unspecified)	9.3µM*	3	0%	-6	-24
Cc1ccccc1OCCCCn1cnc2ccccc21	-11%	23	nt	16*	-68*
CCO/C=C/C(=O)N(C)CCC#N	12µM*	-6	13%	-2	25
Cc1cc(C)cc(NC(=O)c2cc(S(=O)(=O)N3CCC(C)CC3)cn2C)c1	nt	nt	nt	nt	-1
CCOC(=O)C1(CCOc2ccccc2)CCN(Cc2cccc(OCCO)c2)CC1	-2%	nt	-3%	-1	62
Cc1ccc(C)c(S(=O)(=O)NCC(=O)OCC(=O)Nc2sccc2C(N)=O)c1	18%	nt	-13%	nt	-21
O=C(Nc1ccc(F)cc1)Nc1ccccc1N1CCCCC1	?	18	?	9	-71*
CCOC(=O)N1CCN(C(=O)C2CCN(S(=O)(=O)c3ccc(NC(C)=O)cc3)CC2)CC1	8.3µM*	-6	?	-1	32
COc1cc(/C=C\C(=O)NCc2ccc3[nH]c(C)cc3c2)cc(OC)c1OC	13µM*	-2	12µM*	-2	19
CC(C)COc1ccc(C(=O)Nc2ccccc2[N+](=O)[O-])cc1	10µM*	+	120%	53*	-25
Cc1ccccc1-c1nnc(SCc2ccccc2F)o1	?	87*	85%	58*	110
CCCOc1ccc(CSc2ncn[nH]2)cc1	?	68*	61%	30*	-31
COc1ccc(C(=O)Nc2ccc3[nH]ncc3c2)cc1OC	-181%	38	71%	14	42
Cc1ccc2nc(NC(=O)COC(=O)c3ccccn3)sc2c1	147%	119*	167%	36*	19
SMILES	Pf growth 96h	Shiga inhibitor	Pf growth 48h	Cycloheximide cs	HCMV antiviral
Cc1cc(C)c2nc(NC(=O)[C@@H](NC(=O)c3cccc(S(=O)(=O)N4CCOCC4)c3)C(C)C)sc2c1	6.6µM*	64*	9.3µM*	32*	-39
Cc1ccc(-c2csc(N(CC3CCCO3)C(=O)c3ccco3)n2)cc1 (stereo unspecified)	?	40*	?	23*	-21
Cc1ccc(CNC(=O)c2ccc(CSCc3ccccc3Cl)o2)cc1	nt	nt	nt	nt	1
Cc1nc(-c2ccccc2)nn1-c1ccc([N+](=O)[O-])cc1	nt	nt	nt	nt	-11
Cc1cc(OCC(F)(F)C(F)(F)C(F)(F)C(F)F)nc(N)n1	48%	78*	?	46*	24
O=C(O)c1cc(S(=O)(=O)N2CCN(C(c3ccccc3)c3ccccc3)CC2)ccc1Cl	9.3µM*	-1	12µM*	2	15
Cc1cccc(C)c1NC(=O)CSc1nc2ccccc2c(=O)[nH]1	0.41µM*	-3	0%	-1	35
